Drawing on ChEMBL document CHEMBL1961873, “Compounds: GSK PKIS; Assays: Nanosyn kinase panel” (2012), this text covers inhibition for four compounds.

For test [1], the target named is T1, Ephrin type-B receptor 2 (Homo sapiens) (UniProt P29323).
T1 sequence (whole entry): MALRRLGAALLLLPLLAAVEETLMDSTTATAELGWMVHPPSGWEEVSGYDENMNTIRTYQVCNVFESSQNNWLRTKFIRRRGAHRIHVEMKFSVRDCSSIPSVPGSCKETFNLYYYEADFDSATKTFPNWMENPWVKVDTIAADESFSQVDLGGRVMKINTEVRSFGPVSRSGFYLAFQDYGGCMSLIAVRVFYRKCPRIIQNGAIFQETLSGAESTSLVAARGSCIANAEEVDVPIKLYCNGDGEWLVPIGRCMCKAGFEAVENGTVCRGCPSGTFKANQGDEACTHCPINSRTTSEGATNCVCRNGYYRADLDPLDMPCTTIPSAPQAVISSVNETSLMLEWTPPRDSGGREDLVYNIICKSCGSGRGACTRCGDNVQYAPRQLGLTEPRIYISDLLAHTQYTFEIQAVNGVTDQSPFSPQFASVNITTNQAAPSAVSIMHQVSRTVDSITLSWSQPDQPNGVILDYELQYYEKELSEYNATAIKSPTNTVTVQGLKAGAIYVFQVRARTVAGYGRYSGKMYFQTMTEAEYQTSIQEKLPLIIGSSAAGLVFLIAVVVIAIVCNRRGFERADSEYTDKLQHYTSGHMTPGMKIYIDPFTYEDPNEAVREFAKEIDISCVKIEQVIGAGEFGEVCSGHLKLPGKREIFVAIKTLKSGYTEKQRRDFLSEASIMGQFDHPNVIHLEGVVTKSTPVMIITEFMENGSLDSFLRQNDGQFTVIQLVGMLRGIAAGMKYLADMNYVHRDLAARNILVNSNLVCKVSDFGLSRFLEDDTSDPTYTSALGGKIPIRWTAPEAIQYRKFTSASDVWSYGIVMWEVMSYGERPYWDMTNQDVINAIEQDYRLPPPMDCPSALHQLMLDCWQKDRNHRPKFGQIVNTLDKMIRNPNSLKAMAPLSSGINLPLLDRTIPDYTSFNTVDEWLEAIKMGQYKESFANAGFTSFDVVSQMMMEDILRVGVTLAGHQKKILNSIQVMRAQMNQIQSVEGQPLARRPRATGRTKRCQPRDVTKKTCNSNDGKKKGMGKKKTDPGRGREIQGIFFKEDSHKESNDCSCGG
The conditions noted are these: at 1 µM.

Test [2] deals with T2, Ephrin type-B receptor 3 (Homo sapiens) (UniProt P54753).
T2 sequence (whole entry): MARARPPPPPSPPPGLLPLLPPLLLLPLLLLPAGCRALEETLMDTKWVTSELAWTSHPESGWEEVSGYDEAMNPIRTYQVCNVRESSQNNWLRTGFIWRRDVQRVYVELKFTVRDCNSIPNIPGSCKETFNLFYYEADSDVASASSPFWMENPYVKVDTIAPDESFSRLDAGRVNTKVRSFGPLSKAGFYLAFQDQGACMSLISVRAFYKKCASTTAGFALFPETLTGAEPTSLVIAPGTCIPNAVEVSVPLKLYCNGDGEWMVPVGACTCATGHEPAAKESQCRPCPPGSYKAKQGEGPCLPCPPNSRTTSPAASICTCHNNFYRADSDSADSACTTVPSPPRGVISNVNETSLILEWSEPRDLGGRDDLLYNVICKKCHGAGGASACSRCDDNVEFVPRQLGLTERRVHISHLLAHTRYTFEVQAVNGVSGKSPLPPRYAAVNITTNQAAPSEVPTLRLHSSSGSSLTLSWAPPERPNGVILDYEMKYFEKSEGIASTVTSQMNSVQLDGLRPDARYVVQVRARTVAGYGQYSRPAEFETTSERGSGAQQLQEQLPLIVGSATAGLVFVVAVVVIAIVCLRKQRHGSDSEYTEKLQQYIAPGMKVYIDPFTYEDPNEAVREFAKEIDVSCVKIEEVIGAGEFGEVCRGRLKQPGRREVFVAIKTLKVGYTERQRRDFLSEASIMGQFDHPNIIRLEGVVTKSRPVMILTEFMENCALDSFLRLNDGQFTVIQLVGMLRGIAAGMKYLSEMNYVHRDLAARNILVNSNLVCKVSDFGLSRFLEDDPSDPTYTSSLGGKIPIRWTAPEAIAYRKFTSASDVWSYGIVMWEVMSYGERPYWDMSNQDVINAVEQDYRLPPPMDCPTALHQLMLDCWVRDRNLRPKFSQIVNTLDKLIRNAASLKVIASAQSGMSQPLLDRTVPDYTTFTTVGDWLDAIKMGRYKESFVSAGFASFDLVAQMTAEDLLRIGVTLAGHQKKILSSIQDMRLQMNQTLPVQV
The conditions noted are these: at 0.1 µM.

Test [3] addresses T2, Ephrin type-B receptor 3 (Homo sapiens). The conditions noted are these: at 1 µM.
Test [4] has as its target T3, Ephrin type-B receptor 4 (Homo sapiens) (UniProt P54760).
T3 sequence (whole entry): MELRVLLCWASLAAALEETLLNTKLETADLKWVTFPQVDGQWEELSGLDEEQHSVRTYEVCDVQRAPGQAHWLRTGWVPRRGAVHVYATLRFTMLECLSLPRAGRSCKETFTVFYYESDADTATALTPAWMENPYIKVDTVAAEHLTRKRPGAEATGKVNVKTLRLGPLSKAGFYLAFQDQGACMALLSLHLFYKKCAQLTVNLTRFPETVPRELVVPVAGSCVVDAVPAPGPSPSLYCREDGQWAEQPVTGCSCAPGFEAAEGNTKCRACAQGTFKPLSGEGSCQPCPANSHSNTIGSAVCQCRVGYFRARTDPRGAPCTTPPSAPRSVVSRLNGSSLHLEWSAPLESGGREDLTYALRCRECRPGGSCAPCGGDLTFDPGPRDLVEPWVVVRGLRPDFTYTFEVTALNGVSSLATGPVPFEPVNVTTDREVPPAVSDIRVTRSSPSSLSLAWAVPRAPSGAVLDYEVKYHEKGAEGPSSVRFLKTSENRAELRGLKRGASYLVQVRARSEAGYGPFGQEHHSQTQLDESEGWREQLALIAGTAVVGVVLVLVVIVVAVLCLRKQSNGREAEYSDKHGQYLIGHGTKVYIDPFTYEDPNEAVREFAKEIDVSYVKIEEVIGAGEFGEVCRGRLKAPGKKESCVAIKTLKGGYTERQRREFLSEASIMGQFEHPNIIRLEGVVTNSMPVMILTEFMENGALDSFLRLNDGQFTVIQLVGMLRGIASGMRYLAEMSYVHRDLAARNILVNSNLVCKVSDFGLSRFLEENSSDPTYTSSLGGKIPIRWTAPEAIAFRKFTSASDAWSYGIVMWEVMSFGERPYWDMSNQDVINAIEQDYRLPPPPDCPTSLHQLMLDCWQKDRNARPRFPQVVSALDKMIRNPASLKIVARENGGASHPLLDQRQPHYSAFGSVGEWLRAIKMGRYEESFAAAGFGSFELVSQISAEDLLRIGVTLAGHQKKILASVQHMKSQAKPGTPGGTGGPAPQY
The conditions noted are these: at 0.1 µM.

For test [5], the target named is T3, Ephrin type-B receptor 4 (Homo sapiens). The conditions noted are these: at 1 µM.
For test [6], the target named is Receptor tyrosine-protein kinase erbB-2 (Homo sapiens) (UniProt P04626). The conditions noted are these: at 0.1 µM.
Receptor tyrosine-protein kinase erbB-2 (Homo sapiens), sequence (P04626 whole entry): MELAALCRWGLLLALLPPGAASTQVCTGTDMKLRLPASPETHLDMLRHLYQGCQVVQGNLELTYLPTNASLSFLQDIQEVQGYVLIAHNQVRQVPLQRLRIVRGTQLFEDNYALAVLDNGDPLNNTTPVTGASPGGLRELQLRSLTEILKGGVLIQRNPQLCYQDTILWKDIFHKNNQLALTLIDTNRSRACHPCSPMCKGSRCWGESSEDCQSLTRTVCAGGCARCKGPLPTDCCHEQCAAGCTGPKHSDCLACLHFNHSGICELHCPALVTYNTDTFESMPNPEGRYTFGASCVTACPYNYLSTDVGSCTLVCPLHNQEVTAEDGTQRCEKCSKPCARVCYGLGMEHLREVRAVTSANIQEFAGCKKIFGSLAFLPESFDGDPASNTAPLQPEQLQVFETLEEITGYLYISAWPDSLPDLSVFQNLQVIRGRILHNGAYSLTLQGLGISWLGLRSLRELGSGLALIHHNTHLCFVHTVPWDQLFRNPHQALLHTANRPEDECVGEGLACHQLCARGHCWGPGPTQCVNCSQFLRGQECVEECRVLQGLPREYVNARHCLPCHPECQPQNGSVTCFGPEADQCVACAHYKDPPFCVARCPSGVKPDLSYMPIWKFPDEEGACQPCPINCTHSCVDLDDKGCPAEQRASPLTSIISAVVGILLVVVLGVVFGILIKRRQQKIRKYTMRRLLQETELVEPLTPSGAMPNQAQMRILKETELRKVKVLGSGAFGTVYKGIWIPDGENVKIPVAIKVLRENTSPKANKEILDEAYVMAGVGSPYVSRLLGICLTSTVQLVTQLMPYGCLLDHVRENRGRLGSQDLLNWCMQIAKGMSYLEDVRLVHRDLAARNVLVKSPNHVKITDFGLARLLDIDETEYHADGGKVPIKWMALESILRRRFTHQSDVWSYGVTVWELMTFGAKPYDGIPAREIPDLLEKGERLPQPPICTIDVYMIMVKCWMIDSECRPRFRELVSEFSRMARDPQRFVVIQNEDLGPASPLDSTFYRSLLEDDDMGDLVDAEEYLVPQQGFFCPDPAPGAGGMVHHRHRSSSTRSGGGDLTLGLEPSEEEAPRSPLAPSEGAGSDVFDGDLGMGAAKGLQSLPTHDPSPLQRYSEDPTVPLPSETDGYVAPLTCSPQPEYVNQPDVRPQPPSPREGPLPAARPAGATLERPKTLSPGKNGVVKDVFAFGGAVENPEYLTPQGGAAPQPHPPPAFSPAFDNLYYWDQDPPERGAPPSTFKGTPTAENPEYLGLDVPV
The target is the same in test [7]. The conditions noted are these: at 1 µM.
The target in test [8] is Receptor tyrosine-protein kinase erbB-4 (Homo sapiens) (UniProt Q15303). The conditions noted are these: at 0.1 µM.
Receptor tyrosine-protein kinase erbB-4 (Homo sapiens), sequence (Q15303 whole entry): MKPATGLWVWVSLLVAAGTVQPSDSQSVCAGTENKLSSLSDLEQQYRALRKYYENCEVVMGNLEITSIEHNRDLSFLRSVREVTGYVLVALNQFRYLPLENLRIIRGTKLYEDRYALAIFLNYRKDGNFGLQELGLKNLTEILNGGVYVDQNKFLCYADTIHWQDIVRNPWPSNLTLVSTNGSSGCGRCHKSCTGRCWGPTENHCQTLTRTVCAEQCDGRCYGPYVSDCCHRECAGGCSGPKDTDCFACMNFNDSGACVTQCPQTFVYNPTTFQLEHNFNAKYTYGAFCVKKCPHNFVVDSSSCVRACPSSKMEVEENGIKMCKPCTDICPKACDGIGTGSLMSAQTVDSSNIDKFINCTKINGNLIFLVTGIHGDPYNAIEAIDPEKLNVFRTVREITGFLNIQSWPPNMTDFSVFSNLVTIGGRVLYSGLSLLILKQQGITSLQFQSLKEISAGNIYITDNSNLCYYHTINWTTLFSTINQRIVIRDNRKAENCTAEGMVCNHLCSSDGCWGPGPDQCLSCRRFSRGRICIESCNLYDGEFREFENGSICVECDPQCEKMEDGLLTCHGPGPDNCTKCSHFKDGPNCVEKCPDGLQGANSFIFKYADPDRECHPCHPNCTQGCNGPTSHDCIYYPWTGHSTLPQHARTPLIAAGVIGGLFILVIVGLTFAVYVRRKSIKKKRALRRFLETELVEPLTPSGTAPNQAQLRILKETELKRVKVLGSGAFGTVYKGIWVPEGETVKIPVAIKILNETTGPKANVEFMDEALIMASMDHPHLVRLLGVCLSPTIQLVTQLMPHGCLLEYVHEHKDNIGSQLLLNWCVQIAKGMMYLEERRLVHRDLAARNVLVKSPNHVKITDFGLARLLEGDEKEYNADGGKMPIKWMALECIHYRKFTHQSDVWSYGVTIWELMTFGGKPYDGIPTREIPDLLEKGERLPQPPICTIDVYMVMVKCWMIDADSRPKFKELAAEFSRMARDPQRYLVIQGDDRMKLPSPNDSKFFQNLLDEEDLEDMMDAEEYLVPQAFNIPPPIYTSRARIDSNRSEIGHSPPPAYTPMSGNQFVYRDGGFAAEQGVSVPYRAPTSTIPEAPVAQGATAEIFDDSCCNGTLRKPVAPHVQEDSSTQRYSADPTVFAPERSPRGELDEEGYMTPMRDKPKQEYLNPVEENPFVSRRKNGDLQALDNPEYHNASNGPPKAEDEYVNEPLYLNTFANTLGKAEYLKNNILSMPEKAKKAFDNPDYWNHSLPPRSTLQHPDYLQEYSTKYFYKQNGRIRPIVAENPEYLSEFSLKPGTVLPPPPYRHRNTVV
For test [9] the target is unchanged. The conditions noted are these: at 1 µM.
The target in test [10] is Tyrosine-protein kinase Fer (Homo sapiens) (UniProt P16591). The conditions noted are these: at 0.1 µM.
Test [11] has the same target. The conditions noted are these: at 1 µM.
For test [12], the target named is Tyrosine-protein kinase Fes/Fps (Homo sapiens) (UniProt P07332). The conditions noted are these: at 0.1 µM.
Tyrosine-protein kinase Fes/Fps (Homo sapiens), sequence (P07332 whole entry): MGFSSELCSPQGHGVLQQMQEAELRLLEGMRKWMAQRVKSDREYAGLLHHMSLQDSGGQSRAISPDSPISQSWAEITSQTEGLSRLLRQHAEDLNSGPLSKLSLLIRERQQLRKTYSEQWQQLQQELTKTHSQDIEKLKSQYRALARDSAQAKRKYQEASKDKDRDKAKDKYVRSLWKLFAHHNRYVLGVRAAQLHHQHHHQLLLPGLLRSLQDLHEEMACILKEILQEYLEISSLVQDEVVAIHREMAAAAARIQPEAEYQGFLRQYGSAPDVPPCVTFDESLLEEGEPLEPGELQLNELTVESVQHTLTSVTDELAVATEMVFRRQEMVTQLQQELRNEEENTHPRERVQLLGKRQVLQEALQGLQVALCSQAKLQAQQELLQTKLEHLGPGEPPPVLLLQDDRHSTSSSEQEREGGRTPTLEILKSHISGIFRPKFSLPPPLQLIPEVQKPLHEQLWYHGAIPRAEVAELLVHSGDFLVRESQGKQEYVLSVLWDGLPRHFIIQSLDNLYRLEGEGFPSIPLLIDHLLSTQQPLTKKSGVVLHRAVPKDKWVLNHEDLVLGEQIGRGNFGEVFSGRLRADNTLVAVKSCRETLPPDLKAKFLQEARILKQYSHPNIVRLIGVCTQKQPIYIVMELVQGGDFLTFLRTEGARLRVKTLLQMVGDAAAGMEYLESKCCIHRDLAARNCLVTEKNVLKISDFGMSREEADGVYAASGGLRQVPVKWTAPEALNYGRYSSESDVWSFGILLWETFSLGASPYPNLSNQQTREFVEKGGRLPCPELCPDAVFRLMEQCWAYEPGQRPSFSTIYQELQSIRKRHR
For test [13] the target is unchanged. The conditions noted are these: at 1 µM.
Test [14] addresses Fibroblast growth factor receptor 1 (Homo sapiens) (UniProt P11362). The conditions noted are these: at 0.1 µM.
Test [15] has the same target. The conditions noted are these: at 1 µM.
Test [16] deals with Fibroblast growth factor receptor 2 (Homo sapiens) (UniProt P21802). The conditions noted are these: at 0.1 µM.
Fibroblast growth factor receptor 2 (Homo sapiens), sequence (P21802 22-821 limits assumed): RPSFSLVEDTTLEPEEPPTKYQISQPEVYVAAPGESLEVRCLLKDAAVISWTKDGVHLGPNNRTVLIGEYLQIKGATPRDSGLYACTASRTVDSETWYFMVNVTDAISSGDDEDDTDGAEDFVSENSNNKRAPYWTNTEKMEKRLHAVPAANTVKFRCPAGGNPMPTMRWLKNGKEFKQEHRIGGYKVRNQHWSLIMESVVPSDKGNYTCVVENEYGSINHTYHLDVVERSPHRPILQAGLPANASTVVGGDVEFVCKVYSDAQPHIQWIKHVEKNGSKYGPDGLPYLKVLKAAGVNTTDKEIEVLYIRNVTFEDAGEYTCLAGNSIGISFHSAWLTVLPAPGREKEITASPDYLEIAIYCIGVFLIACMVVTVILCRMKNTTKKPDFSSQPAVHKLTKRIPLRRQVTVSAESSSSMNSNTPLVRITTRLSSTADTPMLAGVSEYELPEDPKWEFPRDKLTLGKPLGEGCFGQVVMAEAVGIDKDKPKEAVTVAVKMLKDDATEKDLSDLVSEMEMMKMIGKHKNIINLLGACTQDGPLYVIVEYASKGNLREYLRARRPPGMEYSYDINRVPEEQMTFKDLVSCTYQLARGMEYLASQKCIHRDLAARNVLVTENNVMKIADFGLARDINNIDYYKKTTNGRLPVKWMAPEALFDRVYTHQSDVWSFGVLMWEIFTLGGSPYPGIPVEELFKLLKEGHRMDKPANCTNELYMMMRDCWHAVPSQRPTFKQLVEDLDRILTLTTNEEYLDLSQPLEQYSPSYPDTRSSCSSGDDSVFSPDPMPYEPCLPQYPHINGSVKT
Test [17] has the same target. The conditions noted are these: at 1 µM.
Test [18] concerns the target Fibroblast growth factor receptor 3 (Homo sapiens) (UniProt P22607). The conditions noted are these: at 0.1 µM.
The target is the same in test [19]. The conditions noted are these: at 1 µM.
The target in test [20] is Fibroblast growth factor receptor 4 (Homo sapiens) (UniProt P22455). The conditions noted are these: at 0.1 µM.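 Also: values are mean percent inhibition of FGFR4.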
Fibroblast growth factor receptor 4 (Homo sapiens), sequence (P22455 22-802 limits assumed): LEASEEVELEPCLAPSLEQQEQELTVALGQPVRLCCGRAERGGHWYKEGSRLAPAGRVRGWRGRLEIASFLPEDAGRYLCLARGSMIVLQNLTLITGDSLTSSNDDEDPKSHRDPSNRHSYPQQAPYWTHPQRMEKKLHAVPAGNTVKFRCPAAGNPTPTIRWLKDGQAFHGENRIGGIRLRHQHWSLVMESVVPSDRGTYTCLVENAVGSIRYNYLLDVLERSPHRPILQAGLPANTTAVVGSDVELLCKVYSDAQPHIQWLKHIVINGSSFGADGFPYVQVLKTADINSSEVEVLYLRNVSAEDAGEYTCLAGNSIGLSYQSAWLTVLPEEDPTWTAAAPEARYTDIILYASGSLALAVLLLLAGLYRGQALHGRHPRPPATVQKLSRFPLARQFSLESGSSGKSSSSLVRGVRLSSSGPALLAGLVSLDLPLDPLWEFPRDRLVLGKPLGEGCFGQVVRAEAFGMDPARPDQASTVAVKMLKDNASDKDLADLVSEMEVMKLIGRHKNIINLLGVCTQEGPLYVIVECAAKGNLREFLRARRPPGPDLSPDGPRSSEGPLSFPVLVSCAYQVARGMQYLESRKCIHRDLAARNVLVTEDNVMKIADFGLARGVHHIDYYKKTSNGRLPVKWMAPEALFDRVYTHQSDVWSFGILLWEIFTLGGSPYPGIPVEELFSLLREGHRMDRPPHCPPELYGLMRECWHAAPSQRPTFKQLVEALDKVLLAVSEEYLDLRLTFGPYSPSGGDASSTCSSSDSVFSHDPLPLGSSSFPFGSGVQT

By inhibition is commonly meant the change of the read-out against control, counted positive when it falls.

Regarding `Fc1cccc(COc2ccc(Nc3ncnc4sc(-c5ccco5)cc34)cc2Cl)c1`, the inhibition in [1] is 8.15%; in test [2], 5.55%; in test [3], 4.99%; in test [4], 4%; in test [5], 2.19%; in test [6] it was -0.58%. The inhibition was 14.7% in [7]; 28.4% in test [8]; 75.8% in [9]; 1.71% in test [10]; 3.22% in test [11]; 3.4% in [12]. Further, the inhibition in [13] turned out to be 2.89%; in [14], 1.73%; in test [15], 5.35%; in test [16], 4.08%; in [17], 8.41%; in test [18] it was 5.53%. Moreover, the values for the inhibition in test [19] and in test [20] were 5.9% and 0.31%, respectively.

For the compound `CN1CCC(n2cnc(-c3ccc(F)cc3)c2-c2ccnc(Nc3ccccc3)n2)CC1`, the inhibition in test [1] was determined as 44.1%; in test [2] it was 4.66%; in test [3], 2.3%; in test [4] it was 3.77%; in [5], 12.6%; in test [6], 5.05%. The inhibition in test [7] amounted to 15.9%; in [8], 10.6%; in test [9] it was 27.2%; in test [10], 1.86%; in test [11], 4.62%; in test [12], 2.34%. The inhibition was 3.11% in test [13]; 1.2% in test [14]; -0.76% in [15]; 2.32% in [16]; 4.35% in [17]; 4.39% in [18]. Further, the values for the inhibition in [19] and in [20] were 0.24% and 0.09%, respectively.

In the case of `Clc1ccc(-c2nn3ncccc3c2-c2ccnc(Nc3ccccc3)n2)cc1`, the inhibition in test [1] was 55.4%; in [2] it was 4.87%; in test [3], 5.92%; in test [4], 6.02%; in [5], 37.2%; in test [6], -4.83%. In addition, the inhibition in test [7] stood at 6.14%; in [8], 27.9%; in test [9], 69.5%; in test [10], 1.86%; in [11], 4.34%; in test [12] it was 0.87%. Further, the inhibition in test [13] is 1.62%; in test [14], -0.82%; in test [15], 7.85%; in test [16], 0.58%; in test [17], 10.3%; in test [18] it was 4.85%. In addition, the inhibition in test [19] was 6%; in test [20], 1.52%.

For the compound `COc1ccc2c(-c3ccnc(Nc4cccc(OC(F)(F)F)c4)n3)cnn2n1`, the inhibition in test [1] is 14.9%; in test [2] it was 3.51%; in test [3] it was 5.86%; in [4], 0.79%; in test [5] it was 4.73%; in [6], 1.6%. The inhibition in [7] was determined as 2.79%; in [8], 8.76%; in test [9], 9.71%; in test [10], 4.88%; in test [11], 16.5%; in [12] it was 3.41%. Further, the inhibition came out at 8.88% in test [13]; 1.54% in test [14]; 0.82% in test [15]; 11.6% in test [16]; 6.91% in [17]; 5.66% in test [18]. For the same compound, the values for the inhibition in [19] and in test [20] were 6.19% and 1.76%, respectively.
